Laboratory results published in PubChem BioAssay (NCATS).
“And” between values parts separate entries of the source, which are not always exact repeats. Identical values can stand only once. Records with an inconclusive call do not appear. The source made the active and inactive calls. Calls follow the shape of the dose curve; as a rule, active = well fitted curve in the direction sought with a large enough effect; inconclusive = small, poorly fitted or top-dose-only effect, or another doubt; inactive = no such curve, though single readings can be large; an effect the other way counts as inactive or inconclusive.

Legend:
[1] = Cellular Toxicity (caspase-3) NIH 3T3 (AID 666); details: NIH 3T3 caspase-3 activation, apoptosis/toxicity, 0% DMSO, 100% is 100 µM tamoxifen; series mostly up to 92.2 µM;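 also: 0% = DMSO basal and 100% = 100 µM tamoxifen stimulation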
How it was run: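 Mouse NIH 3T3 fibroblasts (1000 cells/well) were treated with compound for 16 hr at 37°C in complete medium; caspase-3/7 activity was read by Caspase-Glo luminescence. Normalized to DMSO and 100 uM tamoxifen; AC50 from Hill fits.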

[2] = Cellular Toxicity (caspase-3) Renal Proximal Tubule (AID 667); details: renal proximal tubule cells; at 91.7 µM (top of the series), primary cells freshly taken from rat, solvent-only wells 0%, staurosporine 100% unless noted;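 also: cells exposed to compound for 16 hours at 37 °C before detection; 0% = DMSO basal and 100% = 10 µM staurosporine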
How it was run: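 Caspase-Glo 3/7 read-out, rat primary kidney proximal tubule cells. Compound exposure 16 h, 37 °C; detection after 1 h at RT. Activity scaled to DMSO and 10 uM staurosporine.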

[3] = target: Cytochrome P450 3A4 (Homo sapiens) (UniProt P08684); assay: qHTS Assay for Activators of Cytochrome P450 3A4 (AID 885); details: recombinant CYP3A4, Luciferin-PPXE luminescence, 60 min; series mostly up to 57.1 µM; also: nearly all actives have a fitted effect of over 65% in size
How it was run: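 Human CYP3A4 (20 nM) with Luciferin-PPXE at 25 uM (its KM) in 200 mM KPO4; 10 min compound preincubation, then NADPH regeneration and 60 min reaction at RT. Luciferin read by luminescence; normalized to 57 uM ketoconazole full inhibition.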

[4] = MultiTox-Fluor Cytotoxicity Assay - LYMP1-001 - Live Cells (AID 947); details: LYMP1-001 lymphoblastoid cells, live-cell protease fluorescence viability; series mostly up to 92.2 µM;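 also: 0% = DMSO only and full inhibition = tetraoctylammonium bromide control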
[5] = Cell Viability - LYMP1-002 - Assay at 16 hr (AID 948); details: LYMP1-002 lymphoblastoid cell viability; series mostly up to 92.2 µM;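 also: 0% = DMSO alone and full effect = 92 µM tetraoctylammonium bromide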
How it was run: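 In this qHTS, lymphoblastoid LYMP1-002 cells (human) receive compounds for 16 hr at 37 C. Viability is taken from CellTiter-Glo ATP luminescence, and AC50 derives from standard Hill fits.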

[6] = MultiTox-Fluor Cytotoxicity Assay - LYMP1-002 - Live Cells (AID 955); details: LYMP1-002 lymphoblastoid live-cell protease fluorescence viability; series mostly up to 46.1 µM; also: % is scaled to controls: 0 for no effect and ±100 for the full control effect
How it was run: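 Human lymphoblastoid LYMP1-002 cells, 2500/well in complete medium, rested 5 hr at 37 C, then exposed to compounds for 16 hr at 37 C. Live-cell protease cleavage of GF-AFC read by fluorescence (Ex/Em 405/510) after 60 min at room temperature; AC50 from Hill fits.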

[7] = MultiTox-Fluor Cytotoxicity Assay - LYMP1-002 - Dead Cells (AID 960); details: LYMP1-002 lymphoblastoid cells, dead-cell protease fluorescence; series mostly up to 46.1 µM;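 also: 0% = DMSO and 100% = tetraoctylammonium bromide; nearly all actives have a fitted effect of over 60% in size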
How it was run: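 Human lymphoblastoid cells (LYMP1-002), 2500/well in complete medium, were exposed to compounds for 16 hr at 37 C. Dead-cell protease activity was read as bis-AAF-R110 fluorescence (Ex/Em 485/520), normalized to DMSO and 15 uM tetraoctylammonium bromide; AC50 from Hill fits.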

[8] = MultiTox-Fluor Cytotoxicity Assay - LYMP1-003 - Dead Cells (AID 961); details: LYMP1-003 lymphoblastoid cells, dead-cell protease fluorescence; series mostly up to 92.2 µM;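 also: 0% = DMSO and 100% = tetraoctylammonium bromide; nearly all actives have a fitted effect of over 70% in size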
How it was run: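 LYMP1-003 human lymphoblastoid cells (2500/well) exposed to compound 16 h at 37 C in complete medium; dead-cell protease read with bis-AAF-R110 fluorescence (Ex/Em 485/520) after 60 min at room temperature. Normalized to DMSO and 15 uM tetraoctylammonium bromide; AC50 from Hill fit.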

[9] = MultiTox-Fluor Cytotoxicity Assay - LYMP1-003 - Live Cells (AID 962); details: LYMP1-003 lymphoblastoid cells, MultiTox-Fluor live-cell protease fluorescence; series mostly up to 92.2 µM;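 also: 0% = DMSO only and full loss = 92 µM tetraoctylammonium bromide; cytotoxic hits lower the live-cell protease signal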
How it was run: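 LYMP1-003 human lymphoblastoid cells (2500/well) in complete medium were preincubated 5 hr at 37 C, then exposed to compounds for 16 hr at 37 C. Live-cell protease cleavage of GF-AFC read by fluorescence (Ex/Em 405/510); AC50 from Hill fits.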

[10] = Cell Viability - LYMP1-003 - Assay at 24 hr (AID 963); details: LYMP1-003 lymphoblastoid cell viability; series mostly up to 92.2 µM;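 also: plate controls were DMSO only for no effect and tetraoctylammonium bromide positive control for full effect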
How it was run: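 Human lymphoblastoid LYMP1-003 cells (2500/well) were rested 5 hr at 37 C, then exposed to compounds in complete medium for 24 hr at 37 C. Cellular ATP was quantified by CellTiter-Glo luminescence, and AC50 values came from Hill fits of concentration-response data.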

[11] = Cell Viability - LYMP2-003 (AID 965); details: LYMP2-003 lymphoblastoid cell viability; series mostly up to 92.2 µM;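 also: cells exposed to compounds for 24 h before reading; 0% = DMSO only and full effect = 92 µM tetraoctylammonium bromide; nearly all actives have a fitted effect of over 50% in size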
How it was run: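 qHTS, human lymphoblastoid line, 2500 cells/well, complete medium. 24 h drug, 37 C. ATP-based luminescent readout; Hill-fit AC50.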

[12] = Cell Viability - LYMP2-004 (AID 966); details: LYMP2-004 lymphoblastoid cell viability, qHTS; series mostly up to 92.2 µM;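 also: plate controls were DMSO only for no effect and tetraoctylammonium bromide control for full effect; nearly all actives have a fitted effect of over 65% in size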
How it was run: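 Human lymphoblastoid cells (2500/well) in complete medium were treated with compounds for 24 hr at 37 C, then intracellular ATP was measured by CellTiter-Glo luminescence. AC50 values came from Hill-equation fits of concentration-response data.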

[13] = Cell Viability - LYMP2-009 (AID 968); details: LYMP2-009 lymphoblastoid cell viability; series mostly up to 92.2 µM;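 also: 0% = DMSO alone and the full-kill end = tetraoctylammonium bromide at 92 µM; nearly all actives have a fitted effect of over 55% in size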
[14] = Cell Viability - LYMP2-011 (AID 969); details: LYMP2-011 lymphoblastoid cells viability; series mostly up to 92.2 µM;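 also: 0% = DMSO only and full inhibition = 92 µM tetraoctylammonium bromide; nearly all actives have a fitted effect of over 60% in size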
How it was run: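 Human lymphoblastoid cells (2500/well) were plated in complete medium, preincubated 5 hr at 37 C, then exposed to compounds for 24 hr at 37 C. Intracellular ATP was read by CellTiter-Glo luminescence, and AC50 came from Hill-equation concentration-response fits.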

[15] = Cell Viability - LYMP2-013 (AID 970); details: LYMP2-013 lymphoblastoid cells viability; series mostly up to 92.2 µM;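 also: 0% = DMSO only and full inhibition = tetraoctylammonium bromide control; nearly all actives have a fitted effect of over 55% in size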
How it was run: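 Human lymphoblastoid cells, 2500/well, were preincubated 5 hr at 37 C, then treated with compounds for 24 hr at 37 C in complete medium. Intracellular ATP was read by CellTiter-Glo luminescence; AC50 from Hill-equation fits of concentration-response data.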

[16] = Cell Viability - LYMP2-019 (AID 973); details: LYMP2-019 lymphoblastoid cell line viability; series mostly up to 92.2 µM;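 also: 0% = DMSO alone and full effect = 92 µM tetraoctylammonium bromide; nearly all actives have a fitted effect of over 55% in size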
How it was run: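 Human lymphoblastoid cells were seeded at 2500 cells/well, preincubated 5 hr at 37 C, then exposed to compounds for 24 hr at 37 C in complete medium. Intracellular ATP was measured by CellTiter-Glo luminescence; AC50 from Hill fits.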

[17] = Cell Viability - LYMP2-021 (AID 974); details: LYMP2-021 lymphoblastoid cells viability; series mostly up to 92.2 µM;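 also: compound exposure lasts 24 hours at 37 °C; % is scaled to controls: 0 for no effect and ±100 for the full control effect; nearly all actives have a fitted effect of over 55% in size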
How it was run: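 Human lymphoblastoid cells (2500/well) were preincubated 5 hr at 37 C, then exposed to compounds for 24 hr at 37 C in complete medium. Intracellular ATP was read by CellTiter-Glo luminescence; AC50 came from Hill-equation fits of concentration-response data.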

[18] = Cell Viability - LYMP2-023 (AID 975); details: LYMP2-023 lymphoblastoid cell viability; series mostly up to 92.2 µM
How it was run: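 Human lymphoblastoid cells (2500/well) were preincubated 5 hr at 37 C, then exposed to compounds for 24 hr at 37 C in complete medium. Cellular ATP was read by CellTiter-Glo luminescence, and AC50 came from Hill-equation fits.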

[19] = Cell Viability - LYMP2-025 (AID 976); details: LYMP2-025 lymphoblastoid cell viability; series mostly up to 92.2 µM;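 also: plate controls were DMSO only for no effect and tetraoctylammonium bromide control for full effect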
How it was run: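 Human lymphoblastoid LYMP2-025 cells (2500/well) were pre-incubated 5 hr at 37 C, then treated with compounds for 24 hr at 37 C in complete medium. Viability was read as intracellular ATP by CellTiter-Glo luminescence; AC50 from Hill fits.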

[20] = Cell Viability - LYMP2-002 (AID 977); details: LYMP2-002 lymphoblastoid cell viability, qHTS; series mostly up to 92.2 µM;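 also: plate controls were DMSO only for no effect and 92 µM tetraoctylammonium bromide for full effect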
How it was run: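 Luminescent ATP readout (CellTiter-Glo, 30 min room temperature) after 24 h compound exposure at 37 C of a human lymphoblastoid line, 2500 cells/well. AC50 values derived by standard Hill fitting of qHTS concentration-response data.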

Sequence of Cytochrome P450 3A4 (Homo sapiens) (P08684 whole entry, looked up): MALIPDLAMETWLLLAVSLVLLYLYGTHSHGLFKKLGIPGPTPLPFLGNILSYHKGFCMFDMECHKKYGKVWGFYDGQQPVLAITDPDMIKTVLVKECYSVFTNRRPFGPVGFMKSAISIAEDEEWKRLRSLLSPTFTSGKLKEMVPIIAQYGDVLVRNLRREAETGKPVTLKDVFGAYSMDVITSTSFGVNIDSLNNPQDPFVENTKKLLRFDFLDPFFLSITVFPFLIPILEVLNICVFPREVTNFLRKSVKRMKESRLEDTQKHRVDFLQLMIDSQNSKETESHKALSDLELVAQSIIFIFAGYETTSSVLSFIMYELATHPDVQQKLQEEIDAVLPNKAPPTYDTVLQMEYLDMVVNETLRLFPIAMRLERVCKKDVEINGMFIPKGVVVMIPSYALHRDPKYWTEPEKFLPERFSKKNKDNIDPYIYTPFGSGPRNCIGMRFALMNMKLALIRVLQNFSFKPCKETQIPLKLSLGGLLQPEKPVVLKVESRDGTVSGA

C[C@H]1CCCC(=O)CCC/C=C/c2cc(O)cc(O)c2C(=O)O1
inactive: outcome [1] | caspase-3 activation [2] 5.71% [at 91.7 µM] and 9.28% [at 91.7 µM] | Potency [3] | Potency [4] | Potency [5] | outcome [6] | Potency [7] | Potency [8] | Potency [9] | Potency [10] | Potency [11] | Potency [12] | Potency [13] | Potency [14] | Potency [15] | Potency [16] | Potency [17] | Potency [18] | Potency [19] | Potency [20]
